This is part of a sample that, as a whole, favours compounds with a hit. Of some 83,000 tested, about 20% had one in any assay.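 Each cell line was grown in a 96-well plate and treated with one concentration of compound for 48 hours. Values below 10 were considered active.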 Activity calls are given as the source filed them.
Tested on: M14 melanoma
Test: NCI-60 one-dose screen, 48 h (100 = growth as untreated, 0 = no growth, -100 = all killed)
Settings: 10 µM unless noted

Row | Compound | growth
1 | Cn1cc(-c2nc3c(F)cc4[nH]ncc4c3c3c2CCCC3)c(C(F)(F)F)n1 | 30.1% (inactive)
2 | CCCCCc1ccc(S(=O)(=O)Nc2ccc3nc(N)oc3c2)cc1 | 73.1% (inactive)
3 | Nc1ncnc2c1N=C(c1ccc(F)cc1)CC(c1cccc(Nc3ccnc4cc(Cl)ccc34)c1)N2 (stereo not drawn) | 72.1% (inactive)
4 | CCOC(=O)c1[nH]cc2c1CCc1sc(Nc3ccccn3)nc1-2 | 86.3% (inactive)
5 | C=C(C)[C@@H]1CC[C@]2(CO)CC[C@]3(C)[C@H](CC[C@@H]4[C@@](C)(CCCN)[C@H](C(=C)C)CC[C@]43C)[C@@H]12 | -74.9% (active)
6 | CCN1C(=O)N(c2ccccc2)C2NC(=S)N(/N=C/C=C/c3ccccc3OC)C21 (stereo not drawn) | 11.2% (inactive)
7 | CN1c2ccccc2S(=O)(=O)n2c(SCC(=O)Nc3nc4ccc(F)cc4s3)nnc21 | 100% (inactive)
8 | Clc1ccc(Nc2nnc(CNc3ccccc3)c3ccccc23)cc1 | 5.8% (active)
9 | N#C/C(=C\c1ccc(-c2cccc(Cl)c2)o1)C(=O)Nc1ncc(Cc2ccc(Cl)cc2)s1 | 62.5% (inactive)
10 | CN(C)CCC(CCN(C)C)(C(=O)O)c1ccccc1 | 99.2% (inactive)
11 | CC1(C)CC[C@]23CC[C@]4(C)[C@H](CC[C@@H]5[C@@]6(C)C/C(=C/O)C(=O)C(C)(C)[C@@H]6CC[C@]54C)[C@H]2[C@H]1OC3 | 103% (inactive)
12 | CN(C)C1CN(C(=O)c2cc(-c3ccc4ncnc(N5CCc6cc(F)c(Cl)cc65)c4c3)cnc2N)C1 | 9.34% (active)
13 | Cc1[nH]n(-c2cccc(Cl)c2)c(=O)c1/C=C1\C=c2ccccc2=CC1=O | 18.2% (inactive)
